According to article PMC7862700, “An all-to-all approach to the identification of sequence-specific readers for epigenetic DNA modifications on cytosine”:

Legend:
Test in all cases: DAPPL (digital affinity profiling via proximity ligation, sequencing); 10 mM Tris-HCl pH 7.5, 50 mM NaCl, 1 mM DTT, 4% glycerol, room temperature, 30 min; GST-TFs on glutathione beads, 16-mer random dsDNA library, 0.1% formaldehyde crosslink after washing; high values mean tight binding
[1] = biological target: T1, FEV (Homo sapiens, UniProt Q99581 1-238); settings: protein: recombinant; tags: N-terminal GST; dsDNA, one strand shown
T1 sequence: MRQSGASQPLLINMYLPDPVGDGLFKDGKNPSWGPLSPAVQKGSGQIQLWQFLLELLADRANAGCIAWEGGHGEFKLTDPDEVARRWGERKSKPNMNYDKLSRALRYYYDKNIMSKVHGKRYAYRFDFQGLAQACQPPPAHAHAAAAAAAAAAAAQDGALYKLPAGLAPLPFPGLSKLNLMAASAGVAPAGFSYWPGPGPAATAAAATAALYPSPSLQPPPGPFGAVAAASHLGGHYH
How it was run: (§1)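 Binding signal is each hexamer's read frequency for a factor divided by its frequency in the tag-only sample. The factors were GST-fused human transcription factors from yeast, captured on glutathione beads, DNA-barcoded and pooled with that sample. Pools were incubated with 200 nmole of a random double-stranded 16-mer DNA library in Tris/NaCl/DTT/glycerol buffer at room temperature for 30 min, then washed, crosslinked with 0.1% formaldehyde, proximity-ligated with BsaI/T4 ligase (1 h, 37 °C), PCR-amplified and sequenced on an Illumina NextSeq500.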

[2] = biological target: ETV5 (Homo sapiens, UniProt P41161 1-510); settings: protein: recombinant; tags: N-terminal GST; dsDNA, one strand shown
Sequence of ETV5 (P41161 whole entry): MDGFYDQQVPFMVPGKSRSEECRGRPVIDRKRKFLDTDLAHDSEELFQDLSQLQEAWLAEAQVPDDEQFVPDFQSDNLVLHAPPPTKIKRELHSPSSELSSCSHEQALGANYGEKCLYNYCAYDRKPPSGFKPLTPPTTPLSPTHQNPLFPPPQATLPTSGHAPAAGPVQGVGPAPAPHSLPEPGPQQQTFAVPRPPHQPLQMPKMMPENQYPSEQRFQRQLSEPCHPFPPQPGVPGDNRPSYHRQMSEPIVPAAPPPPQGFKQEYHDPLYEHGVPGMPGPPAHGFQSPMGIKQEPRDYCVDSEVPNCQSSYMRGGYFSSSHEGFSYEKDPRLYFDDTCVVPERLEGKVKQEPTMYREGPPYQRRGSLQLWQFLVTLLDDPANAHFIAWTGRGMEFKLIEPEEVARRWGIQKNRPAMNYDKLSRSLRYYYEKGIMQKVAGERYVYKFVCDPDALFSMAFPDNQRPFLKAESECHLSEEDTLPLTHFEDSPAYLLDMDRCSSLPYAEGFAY
How it was run: as §1

[3] = biological target: HSF1 (Homo sapiens, UniProt Q00613 1-529); settings: protein: recombinant; tags: N-terminal GST; chain copies: 3; dsDNA, one strand shown
Sequence of HSF1 (Q00613 whole entry): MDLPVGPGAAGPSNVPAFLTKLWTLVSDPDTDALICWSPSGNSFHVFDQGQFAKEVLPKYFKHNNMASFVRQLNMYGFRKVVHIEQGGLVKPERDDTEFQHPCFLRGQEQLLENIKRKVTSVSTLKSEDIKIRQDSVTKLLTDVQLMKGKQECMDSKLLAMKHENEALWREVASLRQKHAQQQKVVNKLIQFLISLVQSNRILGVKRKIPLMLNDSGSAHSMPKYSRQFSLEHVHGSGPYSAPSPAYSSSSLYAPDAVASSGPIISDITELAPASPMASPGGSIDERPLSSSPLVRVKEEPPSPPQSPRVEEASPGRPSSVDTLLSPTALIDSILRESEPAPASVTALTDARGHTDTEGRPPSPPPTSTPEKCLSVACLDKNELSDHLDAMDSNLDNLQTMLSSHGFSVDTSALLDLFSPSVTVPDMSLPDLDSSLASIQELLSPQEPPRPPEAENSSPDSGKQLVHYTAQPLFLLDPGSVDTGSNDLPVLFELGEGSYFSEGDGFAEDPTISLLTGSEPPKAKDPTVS
How it was run: as §1

[4] = biological target: T2, SPIC (Homo sapiens, UniProt Q8N5J4 1-248); settings: protein: recombinant; tags: N-terminal GST; dsDNA, one strand shown
T2 sequence: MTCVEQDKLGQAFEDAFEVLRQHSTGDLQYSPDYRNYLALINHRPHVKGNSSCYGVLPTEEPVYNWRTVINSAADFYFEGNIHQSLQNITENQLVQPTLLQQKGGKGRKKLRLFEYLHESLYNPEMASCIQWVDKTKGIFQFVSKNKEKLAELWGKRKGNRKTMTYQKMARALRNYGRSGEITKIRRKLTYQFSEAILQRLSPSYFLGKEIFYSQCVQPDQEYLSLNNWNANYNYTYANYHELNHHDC
How it was run: as §1

[5] = biological target: ELF4 (Homo sapiens, UniProt Q99607 1-663); settings: protein: recombinant; tags: N-terminal GST; dsDNA, one strand shown
Sequence of ELF4 (Q99607 whole entry): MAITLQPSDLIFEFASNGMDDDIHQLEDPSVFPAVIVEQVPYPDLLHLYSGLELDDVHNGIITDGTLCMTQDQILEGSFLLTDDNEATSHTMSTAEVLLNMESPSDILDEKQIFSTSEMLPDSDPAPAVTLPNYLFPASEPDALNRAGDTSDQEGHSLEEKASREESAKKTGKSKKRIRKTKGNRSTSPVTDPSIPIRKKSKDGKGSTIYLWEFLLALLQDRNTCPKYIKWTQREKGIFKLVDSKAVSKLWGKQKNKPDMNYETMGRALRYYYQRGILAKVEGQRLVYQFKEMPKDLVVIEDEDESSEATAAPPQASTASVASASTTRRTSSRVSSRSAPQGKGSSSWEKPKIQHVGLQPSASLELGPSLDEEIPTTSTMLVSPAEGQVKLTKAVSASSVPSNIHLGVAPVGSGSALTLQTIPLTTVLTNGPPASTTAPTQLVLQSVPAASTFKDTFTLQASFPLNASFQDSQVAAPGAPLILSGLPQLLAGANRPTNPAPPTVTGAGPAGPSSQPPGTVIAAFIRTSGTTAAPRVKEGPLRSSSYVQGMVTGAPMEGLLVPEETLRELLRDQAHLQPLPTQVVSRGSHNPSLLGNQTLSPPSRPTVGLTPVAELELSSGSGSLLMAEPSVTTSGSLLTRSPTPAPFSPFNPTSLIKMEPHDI
How it was run: as §1

[6] = biological target: T3, ELK4 (Homo sapiens, UniProt P28324-2 1-405); settings: protein: recombinant; tags: N-terminal GST; dsDNA, one strand shown
T3 sequence: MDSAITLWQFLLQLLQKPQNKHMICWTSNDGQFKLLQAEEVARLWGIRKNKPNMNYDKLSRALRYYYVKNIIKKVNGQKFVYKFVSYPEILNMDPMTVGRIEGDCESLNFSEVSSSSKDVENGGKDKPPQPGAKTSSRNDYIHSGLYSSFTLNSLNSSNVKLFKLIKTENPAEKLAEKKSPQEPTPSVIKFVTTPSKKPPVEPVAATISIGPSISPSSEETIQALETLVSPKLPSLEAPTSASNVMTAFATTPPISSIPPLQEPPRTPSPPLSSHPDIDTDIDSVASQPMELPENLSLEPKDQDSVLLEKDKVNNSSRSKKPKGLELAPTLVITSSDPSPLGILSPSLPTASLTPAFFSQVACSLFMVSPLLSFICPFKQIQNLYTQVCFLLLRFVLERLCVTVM
How it was run: as §1

[7] = biological target: T4, ETV2 (Homo sapiens, UniProt O00321 1-342); settings: protein: recombinant; tags: N-terminal GST; dsDNA, one strand shown
T4 sequence: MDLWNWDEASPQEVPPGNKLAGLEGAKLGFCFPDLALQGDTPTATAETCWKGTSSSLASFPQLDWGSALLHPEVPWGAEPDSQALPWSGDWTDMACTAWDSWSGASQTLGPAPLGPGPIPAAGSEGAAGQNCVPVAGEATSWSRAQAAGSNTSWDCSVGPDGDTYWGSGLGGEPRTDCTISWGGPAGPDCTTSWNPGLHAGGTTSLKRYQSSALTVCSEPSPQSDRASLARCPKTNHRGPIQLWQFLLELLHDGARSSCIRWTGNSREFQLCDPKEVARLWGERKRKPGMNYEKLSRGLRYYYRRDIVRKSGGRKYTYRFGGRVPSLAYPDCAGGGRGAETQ
How it was run: as §1

[8] = biological target: T5, ELF3 (Homo sapiens, UniProt P78545 1-371); settings: protein: recombinant; tags: N-terminal GST; dsDNA, one strand shown
T5 sequence: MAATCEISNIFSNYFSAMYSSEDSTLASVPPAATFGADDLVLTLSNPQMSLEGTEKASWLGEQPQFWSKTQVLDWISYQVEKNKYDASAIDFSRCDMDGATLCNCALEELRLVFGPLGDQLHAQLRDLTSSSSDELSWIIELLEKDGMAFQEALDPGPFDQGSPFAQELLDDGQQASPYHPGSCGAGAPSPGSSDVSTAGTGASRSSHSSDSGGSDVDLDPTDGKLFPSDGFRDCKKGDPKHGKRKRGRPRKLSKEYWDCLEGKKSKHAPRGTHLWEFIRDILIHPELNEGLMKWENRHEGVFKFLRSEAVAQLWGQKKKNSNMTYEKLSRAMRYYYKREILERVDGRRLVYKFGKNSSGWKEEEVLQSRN
How it was run: as §1

[9] = biological target: CRX (Homo sapiens, UniProt O43186 1-299); settings: protein: recombinant; tags: N-terminal GST; dsDNA, one strand shown
Sequence of CRX (O43186 whole entry): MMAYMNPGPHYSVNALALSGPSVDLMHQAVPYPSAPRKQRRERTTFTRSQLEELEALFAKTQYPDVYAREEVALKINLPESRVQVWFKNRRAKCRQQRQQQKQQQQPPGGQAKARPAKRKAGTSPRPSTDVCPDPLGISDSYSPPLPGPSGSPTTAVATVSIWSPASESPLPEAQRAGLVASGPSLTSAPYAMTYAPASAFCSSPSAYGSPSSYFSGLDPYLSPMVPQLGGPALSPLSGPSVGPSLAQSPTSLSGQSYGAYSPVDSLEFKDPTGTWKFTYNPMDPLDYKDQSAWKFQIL
How it was run: as §1

[10] = biological target: ETV1 (Homo sapiens, UniProt P50549 1-477); settings: protein: recombinant; tags: N-terminal GST; dsDNA, one strand shown
Sequence of ETV1 (P50549 whole entry): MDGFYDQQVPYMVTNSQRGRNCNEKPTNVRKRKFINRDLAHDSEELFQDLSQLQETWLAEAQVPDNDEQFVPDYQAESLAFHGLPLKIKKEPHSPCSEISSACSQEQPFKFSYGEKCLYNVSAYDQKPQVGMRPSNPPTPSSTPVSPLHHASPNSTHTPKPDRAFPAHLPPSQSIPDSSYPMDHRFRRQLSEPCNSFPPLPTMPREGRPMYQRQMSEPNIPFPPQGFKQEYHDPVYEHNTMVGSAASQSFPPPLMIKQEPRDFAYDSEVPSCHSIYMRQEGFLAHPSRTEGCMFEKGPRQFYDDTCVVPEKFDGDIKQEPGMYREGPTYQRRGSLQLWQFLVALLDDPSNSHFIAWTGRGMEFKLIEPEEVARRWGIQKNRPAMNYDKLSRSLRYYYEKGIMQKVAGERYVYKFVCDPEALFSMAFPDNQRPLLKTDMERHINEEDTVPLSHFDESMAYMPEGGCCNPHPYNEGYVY
How it was run: as §1

[11] = biological target: T6, ERF (Homo sapiens, UniProt P50548 1-548); settings: protein: recombinant; tags: N-terminal GST; dsDNA, one strand shown
T6 sequence: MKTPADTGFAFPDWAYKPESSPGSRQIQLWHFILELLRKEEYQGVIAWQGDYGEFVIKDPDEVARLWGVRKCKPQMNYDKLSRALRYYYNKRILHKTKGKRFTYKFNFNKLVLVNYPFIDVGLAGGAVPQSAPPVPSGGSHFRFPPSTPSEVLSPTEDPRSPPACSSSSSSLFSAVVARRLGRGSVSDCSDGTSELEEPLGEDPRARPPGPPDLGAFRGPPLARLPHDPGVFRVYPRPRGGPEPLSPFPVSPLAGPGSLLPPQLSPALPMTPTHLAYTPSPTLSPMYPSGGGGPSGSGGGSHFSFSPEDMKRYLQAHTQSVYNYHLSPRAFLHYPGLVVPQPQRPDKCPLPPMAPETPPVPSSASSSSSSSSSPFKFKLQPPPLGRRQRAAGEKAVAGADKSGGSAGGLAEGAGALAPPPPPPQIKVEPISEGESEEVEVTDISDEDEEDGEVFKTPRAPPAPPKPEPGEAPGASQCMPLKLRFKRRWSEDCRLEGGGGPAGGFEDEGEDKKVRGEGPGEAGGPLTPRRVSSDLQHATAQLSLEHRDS
How it was run: as §1

[12] = biological target: T7, ETV3L (Homo sapiens, UniProt Q6ZN32 1-361); settings: protein: recombinant; tags: N-terminal GST; dsDNA, one strand shown
T7 sequence: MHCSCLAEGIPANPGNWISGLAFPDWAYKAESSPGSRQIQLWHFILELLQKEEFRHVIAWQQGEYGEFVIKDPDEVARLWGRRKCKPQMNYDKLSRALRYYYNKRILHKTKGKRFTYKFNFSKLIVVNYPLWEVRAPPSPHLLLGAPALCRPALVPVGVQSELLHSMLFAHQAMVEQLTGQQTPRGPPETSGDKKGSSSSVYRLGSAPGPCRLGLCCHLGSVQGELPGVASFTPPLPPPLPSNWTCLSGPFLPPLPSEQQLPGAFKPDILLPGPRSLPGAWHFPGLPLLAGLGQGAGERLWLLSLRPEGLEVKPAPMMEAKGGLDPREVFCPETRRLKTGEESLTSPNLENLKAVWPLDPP
How it was run: as §1

[13] = biological target: T8, ETS2 (Homo sapiens, UniProt P15036 1-469); settings: protein: recombinant; tags: N-terminal GST; dsDNA, one strand shown
T8 sequence: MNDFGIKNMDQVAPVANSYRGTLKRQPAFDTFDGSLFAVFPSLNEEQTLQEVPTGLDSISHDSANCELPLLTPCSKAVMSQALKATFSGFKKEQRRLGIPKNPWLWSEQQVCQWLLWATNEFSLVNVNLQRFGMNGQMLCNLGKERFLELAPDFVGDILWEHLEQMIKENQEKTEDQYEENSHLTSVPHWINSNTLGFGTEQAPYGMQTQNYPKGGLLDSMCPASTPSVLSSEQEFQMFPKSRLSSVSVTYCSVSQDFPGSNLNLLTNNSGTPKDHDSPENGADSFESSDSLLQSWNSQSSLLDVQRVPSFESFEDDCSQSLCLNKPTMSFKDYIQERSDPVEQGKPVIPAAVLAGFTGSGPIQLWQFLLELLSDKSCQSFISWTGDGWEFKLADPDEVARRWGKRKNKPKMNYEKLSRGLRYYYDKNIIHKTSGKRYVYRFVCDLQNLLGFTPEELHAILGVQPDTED
How it was run: as §1

[14] = biological target: T9, SPDEF (Homo sapiens, UniProt O95238 1-335); settings: protein: recombinant; tags: N-terminal GST; dsDNA, one strand shown
T9 sequence: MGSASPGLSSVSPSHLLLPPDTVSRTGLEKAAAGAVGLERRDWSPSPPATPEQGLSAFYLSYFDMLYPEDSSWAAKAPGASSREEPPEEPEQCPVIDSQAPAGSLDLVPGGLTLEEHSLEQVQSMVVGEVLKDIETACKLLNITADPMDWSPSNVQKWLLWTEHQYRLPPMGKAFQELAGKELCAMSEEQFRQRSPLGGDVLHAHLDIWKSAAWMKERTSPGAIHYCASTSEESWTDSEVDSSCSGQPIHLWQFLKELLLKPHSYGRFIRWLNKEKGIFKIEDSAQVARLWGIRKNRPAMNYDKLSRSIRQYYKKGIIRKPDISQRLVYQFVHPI
How it was run: as §1

[15] = biological target: T10, ETV7 (Homo sapiens, UniProt Q9Y603 1-341); settings: protein: recombinant; tags: N-terminal GST; dsDNA, one strand shown
T10 sequence: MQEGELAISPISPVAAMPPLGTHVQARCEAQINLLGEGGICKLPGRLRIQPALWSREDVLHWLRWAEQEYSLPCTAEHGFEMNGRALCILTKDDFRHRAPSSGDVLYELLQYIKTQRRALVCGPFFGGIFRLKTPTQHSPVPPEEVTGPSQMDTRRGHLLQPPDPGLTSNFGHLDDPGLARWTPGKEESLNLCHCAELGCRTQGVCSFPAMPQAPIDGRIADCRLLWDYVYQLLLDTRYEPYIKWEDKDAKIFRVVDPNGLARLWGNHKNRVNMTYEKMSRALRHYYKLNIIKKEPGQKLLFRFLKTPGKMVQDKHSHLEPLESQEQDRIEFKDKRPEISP
How it was run: as §1

[16] = biological target: T11, ELF5 (Homo sapiens, UniProt Q9UKW6-2 1-255); settings: protein: recombinant; tags: N-terminal GST; dsDNA, one strand shown
T11 sequence: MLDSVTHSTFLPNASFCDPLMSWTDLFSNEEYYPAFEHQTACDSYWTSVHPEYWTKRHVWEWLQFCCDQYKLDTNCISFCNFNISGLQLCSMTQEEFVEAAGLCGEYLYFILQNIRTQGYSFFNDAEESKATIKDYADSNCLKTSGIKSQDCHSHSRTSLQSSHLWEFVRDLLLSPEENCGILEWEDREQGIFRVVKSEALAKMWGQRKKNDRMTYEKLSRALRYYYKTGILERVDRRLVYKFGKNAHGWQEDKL
How it was run: as §1

[17] = biological target: T12, ETV3 (Homo sapiens, UniProt P41162-2 1-143); settings: protein: recombinant; tags: N-terminal GST; dsDNA, one strand shown
T12 sequence: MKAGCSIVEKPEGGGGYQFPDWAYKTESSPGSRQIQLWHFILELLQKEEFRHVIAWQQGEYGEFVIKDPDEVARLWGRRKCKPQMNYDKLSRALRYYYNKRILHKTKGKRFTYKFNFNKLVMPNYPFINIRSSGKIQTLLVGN
How it was run: as §1

[18] = biological target: ETV6 (Homo sapiens, UniProt P41212 1-452); settings: protein: recombinant; tags: N-terminal GST; dsDNA, one strand shown
Sequence of ETV6 (P41212 whole entry): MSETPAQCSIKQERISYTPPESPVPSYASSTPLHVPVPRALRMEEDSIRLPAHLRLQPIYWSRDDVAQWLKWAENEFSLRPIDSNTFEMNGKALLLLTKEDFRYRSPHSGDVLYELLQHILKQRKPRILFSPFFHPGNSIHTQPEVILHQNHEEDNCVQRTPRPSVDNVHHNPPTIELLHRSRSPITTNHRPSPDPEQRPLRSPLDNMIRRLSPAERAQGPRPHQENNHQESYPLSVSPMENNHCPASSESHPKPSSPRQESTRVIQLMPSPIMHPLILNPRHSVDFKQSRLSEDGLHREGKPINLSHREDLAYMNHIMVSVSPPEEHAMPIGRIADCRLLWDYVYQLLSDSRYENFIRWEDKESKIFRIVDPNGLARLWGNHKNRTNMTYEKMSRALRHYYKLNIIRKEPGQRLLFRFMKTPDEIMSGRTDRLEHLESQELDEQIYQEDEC
How it was run: as §1

CTCCAC
binding signal [1]: 1.42 fold enrichment (6-mer frequency, TF over GST control)
binding signal [2]: 1.42 fold enrichment (6-mer frequency, TF over GST control)
binding signal [3]: 1.26 fold enrichment (6-mer frequency, TF over GST control)
binding signal [4]: 1.17 fold enrichment (6-mer frequency, TF over GST control)
binding signal [5]: 1.4 fold enrichment (6-mer frequency, TF over GST control)
binding signal [6]: 1.46 fold enrichment (6-mer frequency, TF over GST control)
binding signal [7]: 1.3 fold enrichment (6-mer frequency, TF over GST control)
binding signal [8]: 1.27 fold enrichment (6-mer frequency, TF over GST control)
binding signal [9]: 1.17 fold enrichment (6-mer frequency, TF over GST control)
binding signal [10]: 1.25 fold enrichment (6-mer frequency, TF over GST control)
binding signal [11]: 1.31 fold enrichment (6-mer frequency, TF over GST control)
binding signal [12]: 1.45 fold enrichment (6-mer frequency, TF over GST control)
binding signal [13]: 1.43 fold enrichment (6-mer frequency, TF over GST control)
binding signal [14]: 1.27 fold enrichment (6-mer frequency, TF over GST control)
binding signal [15]: 1.39 fold enrichment (6-mer frequency, TF over GST control)
binding signal [16]: 1.35 fold enrichment (6-mer frequency, TF over GST control)
binding signal [17]: 1.3 fold enrichment (6-mer frequency, TF over GST control)
binding signal [18]: 1.26 fold enrichment (6-mer frequency, TF over GST control)
